25 molecules from PubChem BioAssay (NCI) can be followed below.

Values joined by “and” are separate entries in the source; they are usually repeats but may differ in a detail not shown here. Equal entries are not always repeated. About 83,000 compounds went through this panel and 20% of them were active in at least one assay; those are over-represented in the sample as a whole.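 96-well plates, one dose, 48 hours. Percent growth reported; active if below 10.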 A number with no mark means an inactive call. Active and inactive are the calls of the source.

Holding throughout (experiment): NCI-60 one-dose screen, 48 h (100 = growth as untreated, 0 = no growth, -100 = all killed)
Holding throughout (details): 10 µM unless noted

For assay [1], the system named is SR leukemia.
Assay [2] concerns RPMI-8226 leukemia.
Assay [3] has as its system OVCAR-8 ovarian.
Assay [4] deals with OVCAR-5 ovarian.
Assay [5] relates to OVCAR-4 ovarian.
In assay [6] the test system is SK-OV-3 ovarian.
The test system of assay [7] is IGROV1 ovarian.
In assay [8] the test system is OVCAR-3 ovarian.
The subject of assay [9] is HS 578T breast.
In assay [10] the test system is NCI/ADR-RES ovarian.

Take `Cc1nnc(NS(=O)(=O)c2ccc(N=Nc3ccc(N)nc3N)cc2)s1`: the growth in [1] is 94.2% and 94.5%; in assay [2] it was 105%; in assay [3], 107% and 116%; in assay [4], 98.7% and 99.3%; in [5] it was 110% and 105%; in [6] it was 111%. In addition, the growth in assay [7] was 123% and 108%; in assay [8], 124% and 105%; in assay [9], 121% and 105%; in assay [10] it was 102% and 106%.
As to `CCCn1nc(C(=O)N2CCCCC2)c2c1CCC(N1CCC(c3ccncc3)CC1)C2` (stereo not given), the growth in [1] was 123%; in assay [2], 105%; in assay [3], 98.3%; in assay [4], 107%; in assay [5] it was 103%; in assay [6], 109%. The growth was 113% in assay [7], 106% in [8], 103% in [9] and 101% in assay [10].
Turning to `COc1cc(CNC(=O)CCCC/C=C/C(C)C)ccc1OCc1cn(-c2ccc([N+](=O)[O-])cc2)nn1`, the growth in assay [1] is 62.2%; in assay [2], 61.8%; in assay [3], 82.9%; in assay [4] it was 99.1%; in assay [5], 87.2%; in assay [6] it was 76.7%. Further, the growth in [7] is 90.4%; in assay [8] it was 92.7%; in [9], 95.8%; in assay [10], 29%.
In the case of `CC1=C2[C@@H](CC1)[C@]1(C)O[C@@](C3CC3)(C[C@H]1OC(=O)CO)[C@H]2OC(=O)/C=C/c1ccccc1`, the growth is 80.4% in assay [1]; 84.3% in [2]; 8.13% (active) in assay [3]; 96% in assay [4]; 110% in assay [5]; 99.3% in [6]. Also, the growth in assay [7] was 100%; in assay [8], 95.2%; in [9] it was -14.6% (active); in assay [10] it was 2.55% (active).
As for `COc1ccc(/C(C)=C(\c2ccc(OCCN3CCCCCC3)cc2)c2ccc(OC(=O)C3CCCCC3)cc2)cc1`, the growth in assay [1] is -20.1% (active); in [2], -55.1% (active); in [3] it was -47.3% (active); in assay [4], -24.7% (active); in assay [5], -28.4% (active); in [6], -70.9% (active). For the same molecule, the growth is -49% (active) in [7], -86.9% (active) in [8], -38.3% (active) in assay [9] and -65.2% (active) in assay [10].
For `Cc1ccc(/C=C(\C#N)c2cc3ccccc3[nH]2)cc1`, the growth is 16.2% in [1]; 60.2% in [2]; 63% in assay [3]; 65.2% in assay [4]; 71.6% in assay [5]; 67.1% in assay [6]. For the same molecule, the growth in assay [7] was 55.3%; in assay [8] it was 29.7%; in [9] it was 61.9%; in assay [10] it was 16.1%.
Turning to `COc1cc(N=Nc2ccc(O)c3ncccc23)c2ncccc2c1`, the growth is 7.54% (active) in assay [1]; 31.7% in [2]; 17.1% in assay [3]; 59.8% in assay [4]; 17.4% in [5]; 43.3% in assay [6]. Further, the growth is 27.4% in [7], 30.3% in assay [8], 33.9% in assay [9] and -1.77% (active) in [10].
On to `CC(=O)c1c(C)nc2ccccc2c1/C=C/c1cccc(C)c1`, for which the growth is 23.3% in assay [1]; 56% in assay [2]; 69.4% in assay [3]; 83.6% in [4]; 67.2% in [5]; 69.7% in assay [6]. Further, the growth in assay [7] is 48.1%; in assay [8], 45.5%; in assay [9], 62.5%; in assay [10] it was 29.8%.
Turning to `O=C(Cc1ccc(F)cc1)c1ccccc1`, the growth in assay [1] is 100%; in assay [2] it was 95.9%; in assay [3], 104%; in assay [4], 122%; in [5], 109%; in assay [6] it was 108%. Moreover, the growth in [7] is 107%; in [8] it was 129%; in assay [9] it was 94%; in assay [10], 108%.
Regarding `Cc1ccc(S(=O)(=O)OC[C@@]2(C)CC[C@]3(C)CC[C@]4(C)C(=C3C2)C=C[C@@H]2[C@@]3(C)CCCNC(C)(C)[C@@H]3CC[C@]24C)cc1`, the growth in [1] is -30.9% (active); in assay [2], -66% (active); in assay [3], -65.6% (active); in assay [4] it was 34.8%; in [5], -40.5% (active); in [6], 104%. In addition, the growth was -2.07% (active) in assay [7], 23.5% in [8], 83.4% in [9] and -19.7% (active) in [10].
`ON=C1CCCCCCCC1`: the growth in assay [1] was 90.9% and 97.5%; in assay [2], 103% and 102%; in [3], 102% and 107%; in [4], 103% and 105%; in assay [5], 115% and 113%; in [6] it was 100% and 103%. The growth is 113% and 111% in [7]; 111% in [8]; 107% and 108% in assay [9]; 103% and 105% in assay [10].
Consider `COc1ccc(-c2c[nH]c(C(=O)O)c2-c2cc(OC)c(OC)c(OC)c2)cc1`, for which the growth in [1] is 18.7%; in [2], 36%; in assay [3], 51.4%; in [4] it was 80.6%; in [5], 49.9%; in [6], 53.2%. For the same molecule, the growth in assay [7] is 54.8%; in assay [8], -2.04% (active); in assay [9], 9.64% (active); in [10], 24.2%.
Turning to `COc1ccc(-c2nn3c(-c4cc(F)c(Cl)cc4Cl)nnc3s2)cc1`, the growth is 13.1% in [1]; 29.9% in [2]; 67.5% in assay [3]; 59.5% in assay [4]; 80% in [5]; 61.1% in assay [6]. For the same molecule, the growth was 40.6% in [7], 27.8% in [8], -20.6% (active) in [9] and 3.63% (active) in [10].
For the molecule `COc1cc(/C=C2\C(=O)N(CCCCn3c4ccccc4c(=O)c4ccccc43)c3ccccc32)cc(OC)c1O`, the growth in [1] was 14.7%; in [2], 35.2%; in [3], 50.1%; in [4], 91%; in [5] it was 56.1%; in assay [6], 97.1%. Also, the growth in assay [7] is 52.3%; in [8] it was 31.6%; in assay [9] it was 68.8%; in [10], 48.6%.
For `Nc1ccc(-c2ccc(N)c(Br)c2)cc1Br`, the growth in assay [1] was 20.7%; in assay [2], 29%; in assay [3] it was 59.2%; in assay [4] it was 63%; in assay [5] it was 75.5%; in [6], 64.4%. Besides, the growth in assay [7] is 47%; in [8] it was 51.4%; in assay [9], 79.5%; in assay [10], 29.2%.
On to `COc1ccc(C/C(C)=C(\c2ccc(O)cc2)c2ccc(OCCCN(C)C)cc2)cc1`, for which the growth in assay [1] was 59.7%; in assay [2], 86.8%; in assay [3] it was 89.5%; in [4] it was 102%; in [5], 92.6%; in [6], 101%. For the same molecule, the growth is 102% in assay [7], 98.3% in [8], 89% in [9] and 98.5% in [10].
Turning to `CCOC(=O)c1cnn(CC(O)CC)c1NC(=O)NCc1ccccc1C(F)(F)F` (stereo not given), the growth in [1] is 114%; in assay [2], 81%; in assay [3], 102%; in assay [4] it was 103%; in assay [5], 106%; in assay [6] it was 91.4%. The growth in [7] is 94.9%; in [8], 107%; in [9], 109%; in assay [10] it was 95.4%.
Consider `C=C1C(=O)O[C@H]2[C@H]1CC/C(COC(=O)NCc1ccc(Cn3c(=O)sn(CCCI)c3=O)cc1)=C\CC[C@@]1(C)O[C@@H]21`, for which the growth in assay [1] is 8.4% (active); in assay [2], -6.45% (active); in assay [3], 37.7%; in [4] it was 71.1%; in [5], 17.7%; in assay [6] it was 101%. Besides, the growth in assay [7] is -0.0888% (active); in assay [8] it was -33.4% (active); in assay [9], 78.4%; in [10], 102%.
Consider `Cc1ccc(-c2nc3nc(-c4ccc(Cl)cc4)nc(N4CCCNCC4)c3o2)cc1`, for which the growth was -44.9% (active) in assay [1]; -48.7% (active) in assay [2]; -58.7% (active) in assay [3]; -98.5% (active) in [4]; -83.5% (active) in assay [5]; 117% in [6]. The growth in assay [7] is -83.8% (active); in [8], -95.5% (active); in assay [9], -50.8% (active); in [10], -66.9% (active).
On to `N#CC1C(=O)c2ccccc2C1c1ccccc1` (stereo not given), for which the growth in [1] was 85.1% and 106%; in assay [2], 111% and 102%; in [3], 96.9% and 97.3%; in assay [4], 110% and 104%; in [5] it was 99.5% and 99.2%; in [6], 105% and 114%. Besides, the growth was 100% and 110% in [7]; 84.9% and 107% in assay [8]; 116% and 105% in assay [9]; 108% and 107% in assay [10].
In the case of `BrC1=C(Br)C(Br)(Br)C(Br)=C1Br`, the growth was 9.34% (active) in assay [1]; 20.8% in [2]; 62.8% in [3]; 97.2% in assay [4]; 104% in [5]; 108% in assay [6]. In addition, the growth in [7] is 98.3%; in assay [8], 104%; in [9], 118%; in [10], 75.2%.
In the case of `CSc1nnc(-c2cc3c([nH]c4ccccc43)c(-c3cccc(O)c3)n2)n1-c1ccc(C)cc1`, the growth in assay [1] was 5.99% (active); in [2], 19.3%; in [3] it was 34.8%; in [4], 72.6%; in [5] it was 54.1%; in [6] it was 42%. The growth in [7] was 51%; in assay [8] it was 1.33% (active); in assay [9] it was 37.3%; in assay [10] it was 43.1%.
For `Cc1ccc2[nH]c(=S)[nH]c(=O)c2c1`, the growth in assay [1] was 90.7%; in assay [2] it was 109%; in [3], 104%; in [4], 107%; in [5] it was 102%; in assay [6], 105%. The growth in assay [7] is 103%; in [8] it was 105%; in [9], 104%; in assay [10], 104%.
`COc1ccc2c(c1)CC[C@@H]1[C@@H]2CC[C@]2(C)C3C(=CCC4C(=O)N(c5ccccc5)C(=O)C43)C[C@@H]12` (stereo not given in full): the growth in [1] is 99.1%; in assay [2], 61.2%; in [3], 86.2%; in assay [4] it was 75.7%; in assay [5], 78.8%; in assay [6], 103%. Further, the growth is 113% in [7], 87.3% in [8], 97.6% in assay [9] and 85.8% in assay [10].
On to `COc1ccc(C/C(C)=C(/c2ccc(OCCN3CCCCCC3)cc2)c2ccc(OC(=O)c3ccccc3)cc2)cc1`, for which the growth in assay [1] was 71.3%; in assay [2], 112%; in assay [3] it was 107%; in assay [4], 98.2%; in assay [5], 116%; in [6] it was 93.7%. Also, the growth was 106% in assay [7], 117% in [8], 98.5% in [9] and 111% in [10].
